Assay outcomes deposited in PubChem BioAssay by several laboratories.
Sampled rows, rich in hits. Any-hit rate of the full collection: about 4.6%.
ABHD5 PLIN5 PPI = blocks binding of human ABHD5 to perilipin-5. Q00G26+Q8WTS1. Split G. princeps luciferase complementation, luminescence, 4 h. inhibition, % at 4 µM. 0.78% of 360,000 active;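 active = inhibition above the mean inhibition across every tested compound plus 3 SD, cut at about 22% in these data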;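 also: 0% = DMSO only wells and the 100% control is not disclosed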
Peg3 prom inh = reduces Peg3 promoter-driven luciferase expression in HeLa; HeLa PEG-Prom luciferase reporter, luminescence, overnight; inhibition, % at 20 µM; 1.7% of 360,000 active; AID 588405;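 active = inhibition of at least 50% at 20 µM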
HIF-2a inh = blocks HIF-2a reporter activity; 786-0 RCC cells HIF-2a reporter, luciferase luminescence, overnight; inhibition, % at 18.8 µM; 0.72% of 360,000 active;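 active = inhibition of the luminescence signal of 40% or more relative to plate controls, in a single-dose primary screen at 18.75 µM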
Mdm2-MdmX inh = inhibitors of human Mdm2/MdmX interaction. inhibition, % at 8 µM. O15151+Q00987. SaOS-2 split-luciferase Mdm2/MdmX complementation, luminescence. 3% of 330,000 active;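 active = inhibition of at least 50% at 8 µM in the primary screen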
KKLEB cytotox = counter-screen for CF NF-kB inhibitors: cytotoxicity. KKLEB CF airway cells viability, ATPlite luminescence, overnight; active compounds read low; cells stimulated with P. aeruginosa culture filtrate. activity change (cytotoxicity), % at 5 µM. 0.36% of 360,000 active;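 active = corrected activity change at or below -50% at 5 µM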
CF NFkB inh = blocks PAF-induced NF-kB reporter in cystic fibrosis cells. KKLEB NF-kB-GFP reporter, GFP fluorescence overnight. inhibition, % at 5 µM. 0.86% of 360,000 active. AID 588850;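 active = at least 50% inhibition at 5 µM, scaled per plate between neutral and stimulator controls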;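 also: PAF is a Pseudomonas aeruginosa culture filtrate used as stimulus; plate controls were PAF-stimulated DMSO wells for no effect and unstimulated DMSO wells for full effect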
Mdm2-MdmX conf = human Mdm2/MdmX binding inhibition, confirmed; shares compounds with Mdm2-MdmX inh; luminescent assay; inhibition, % at 8 µM; 55% of 10,000 active; AID 489028; in the data active = inhibition above about 40%
Full FLuc ctr = inhibits full-length luciferase, flagging false Mdm2/MdmX hits | shares compounds with Mdm2-MdmX inh | SaOS-2 full-length luciferase counterscreen, luminescence | inhibition, % at 8 µM | 77% of 6,200 active | AID 504607;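 active = mean inhibition at 8 µM reaching about 37%, which flags the compound as non-specific, limit read from the data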;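 also: p53-null SaOS-2 cells with luciferase driven by a doxycycline-inducible promoter; compound on cells about two nights before reading with doxycycline added after day one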
The depositor's hits bear a star.

O=C(c1ccc2c(c1)[nH]c(=S)n1c3ccccc3nc21)N1CCN(c2cccc(Cl)c2)CC1 was read as ABHD5 PLIN5 PPI -1, Peg3 prom inh 19, HIF-2a inh 1, Mdm2-MdmX inh 85*, KKLEB cytotox -15, CF NFkB inh 5 and Mdm2-MdmX conf 5.
For O=C(c1cccs1)N(Cc1nc2sc3c(c2c(=O)[nH]1)CCCC3)C1CCCC1 the results were ABHD5 PLIN5 PPI 2, Peg3 prom inh 14, HIF-2a inh -1, Mdm2-MdmX inh 87*, KKLEB cytotox 4, CF NFkB inh 0, Mdm2-MdmX conf 82* and Full FLuc ctr 38*.
Screening CCOc1ccc(-n2c(N)c(-c3nc4ccccc4n3C)c3nc4ccccc4nc32)cc1 returned ABHD5 PLIN5 PPI -4, Peg3 prom inh 41, HIF-2a inh 14, Mdm2-MdmX inh 63*, KKLEB cytotox -35, CF NFkB inh 31, Mdm2-MdmX conf 59* and Full FLuc ctr 66*.
`C/C=C/c1ccc(OCCn2nnc3ccccc32)c(OC)c1` gave ABHD5 PLIN5 PPI 6, Peg3 prom inh -208, HIF-2a inh -212, Mdm2-MdmX inh -13, KKLEB cytotox -5 and CF NFkB inh -22.
For Cc1cc2c(cc(C(=O)OCC(=O)NCc3ccco3)n2C)s1 the results were ABHD5 PLIN5 PPI 5, Peg3 prom inh -19, HIF-2a inh -61, Mdm2-MdmX inh 13, KKLEB cytotox -12 and CF NFkB inh 17.
For O=C(/C=C/c1ccco1)NC(=S)Nc1nc(-c2ccc3ccccc3c2)cs1 the results were ABHD5 PLIN5 PPI -4, Peg3 prom inh -26, HIF-2a inh -71, Mdm2-MdmX inh 78*, KKLEB cytotox -64*, CF NFkB inh 47, Mdm2-MdmX conf 45* and Full FLuc ctr 48*.
COc1ccc(C2Oc3ccccc3C3=C2C(c2cccs2)n2ncnc2N3)cc1 (stereo not drawn) was read as ABHD5 PLIN5 PPI 1, Peg3 prom inh 40, HIF-2a inh 24, Mdm2-MdmX inh 72*, KKLEB cytotox -6, CF NFkB inh 10, Mdm2-MdmX conf 70* and Full FLuc ctr 30.
Screening O=C(NCC1CCCO1)c1c(O)c2cccc3c2n(c1=O)CCC3 (stereo not drawn) returned ABHD5 PLIN5 PPI 0, Peg3 prom inh 0, HIF-2a inh -29, Mdm2-MdmX inh 84*, KKLEB cytotox 1, CF NFkB inh -5, Mdm2-MdmX conf 58* and Full FLuc ctr 46*.
For CCC(CC)C1C(C#N)=C(N)Oc2n[nH]c(-c3ccccc3)c21 (stereo not drawn) the results were ABHD5 PLIN5 PPI -8, Peg3 prom inh 34, HIF-2a inh 21, Mdm2-MdmX inh 35, KKLEB cytotox -16 and CF NFkB inh 19.
Screening Nc1c(N=Nc2cccc(Cl)c2)c(=O)[nH]n1-c1ccccc1 returned ABHD5 PLIN5 PPI 5, Peg3 prom inh -85, HIF-2a inh -151, Mdm2-MdmX inh 56*, KKLEB cytotox -2, CF NFkB inh -3 and Mdm2-MdmX conf -51.
CCN(CC)S(=O)(=O)c1ccc(N2CCOCC2)c(NC(=O)c2[nH]c(C)c(C(C)=O)c2C)c1 was read as ABHD5 PLIN5 PPI 3, Peg3 prom inh -33, HIF-2a inh -113, Mdm2-MdmX inh 83*, KKLEB cytotox 8, CF NFkB inh -149, Mdm2-MdmX conf 41* and Full FLuc ctr 68*.
`CC(OC(=O)c1cc(Br)ccc1O)C(=O)Nc1ccc(S(=O)(=O)N2CCCC2)cc1` (stereo not drawn) gave ABHD5 PLIN5 PPI -11, Peg3 prom inh 28, HIF-2a inh -39, Mdm2-MdmX inh 63*, KKLEB cytotox -24, CF NFkB inh 50, Mdm2-MdmX conf 43* and Full FLuc ctr 73*.
Screening Cc1c(NC(=O)c2ccc(S(=O)(=O)N3CCOCC3)cc2)c(=O)n(-c2ccccc2)n1C returned ABHD5 PLIN5 PPI 2, Peg3 prom inh -10, HIF-2a inh 3, Mdm2-MdmX inh -3, KKLEB cytotox -1 and CF NFkB inh 4.
`C/C(=N\NS(=O)(=O)c1ccc(C(C)(C)C)cc1)c1ccccc1` gave ABHD5 PLIN5 PPI -5, Peg3 prom inh -8, HIF-2a inh -3, Mdm2-MdmX inh 0, KKLEB cytotox -4 and CF NFkB inh -12.
`CC(OC(=O)/C=C/c1ccc2ccccc2n1)C(=O)N(C)c1ccccc1` (stereo not drawn) gave ABHD5 PLIN5 PPI -1, Peg3 prom inh -5, HIF-2a inh -67, Mdm2-MdmX inh 65*, KKLEB cytotox -34, CF NFkB inh 22, Mdm2-MdmX conf 35 and Full FLuc ctr 56*.
For Cc1nn(Cc2ccc(Cl)cc2Cl)c(C)c1NC(=O)c1ccc(COc2cc(Cl)ccc2Cl)o1 the results were ABHD5 PLIN5 PPI 3, Peg3 prom inh 25, HIF-2a inh 2, Mdm2-MdmX inh 58*, KKLEB cytotox -10, CF NFkB inh 5 and Mdm2-MdmX conf -4.
Screening COc1ccccc1NC(=O)c1cnc(SCC(=O)NCCc2ccccc2)n(C)c1=O returned ABHD5 PLIN5 PPI -5, Peg3 prom inh -4, HIF-2a inh 0, Mdm2-MdmX inh 14, KKLEB cytotox -30 and CF NFkB inh 3.
For COc1ccc(S(=O)(=O)N2CN3CCN(C3)C2)cc1 the results were ABHD5 PLIN5 PPI 7, Peg3 prom inh 16, HIF-2a inh 23, Mdm2-MdmX inh -22, KKLEB cytotox 6 and CF NFkB inh -11.
For Cc1cc(C)c2ccc(NN)nc2c1O the results were ABHD5 PLIN5 PPI 0, Peg3 prom inh 16, HIF-2a inh 10, Mdm2-MdmX inh 59*, KKLEB cytotox 1, CF NFkB inh -1, Mdm2-MdmX conf 41* and Full FLuc ctr 47*.
`O=C(COc1cc(F)ccc1[N+](=O)[O-])Nc1cc(S(=O)(=O)N2CCCC2)ccc1Cl` gave ABHD5 PLIN5 PPI 9, Peg3 prom inh -2, HIF-2a inh 16, Mdm2-MdmX inh 4, KKLEB cytotox -5 and CF NFkB inh -3.
For CN=C1c2c(-c3ccccc3)c3cc(OC)ccc3n2CCN1C the results were ABHD5 PLIN5 PPI 13, Peg3 prom inh 36, HIF-2a inh 13, Mdm2-MdmX inh 51*, KKLEB cytotox -10, CF NFkB inh 10 and Mdm2-MdmX conf 21.
